# Out of some 70,000 compounds screened, about 120 (0.17%) were called active. Rule as the data show it: active = inhibition above about 34%; inconclusive = no clear call, values can overlap the other calls; inactive = below about 11%. The entries come from a sample that favours actives as a whole.
# Biological target: Isocitrate dehydrogenase [NADP] cytoplasmic (Homo sapiens) (UniProt O75874)
# Assay: PubChem AID 624101;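 also: 0% = DMSO and 100% = no enzyme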
# Conditions: IDH1 R132H reductase, diaphorase/resazurin fluorescence, 60 min; at 10 µM; hits give high values
# Isocitrate dehydrogenase [NADP] cytoplasmic (Homo sapiens), sequence (O75874 whole entry R132H): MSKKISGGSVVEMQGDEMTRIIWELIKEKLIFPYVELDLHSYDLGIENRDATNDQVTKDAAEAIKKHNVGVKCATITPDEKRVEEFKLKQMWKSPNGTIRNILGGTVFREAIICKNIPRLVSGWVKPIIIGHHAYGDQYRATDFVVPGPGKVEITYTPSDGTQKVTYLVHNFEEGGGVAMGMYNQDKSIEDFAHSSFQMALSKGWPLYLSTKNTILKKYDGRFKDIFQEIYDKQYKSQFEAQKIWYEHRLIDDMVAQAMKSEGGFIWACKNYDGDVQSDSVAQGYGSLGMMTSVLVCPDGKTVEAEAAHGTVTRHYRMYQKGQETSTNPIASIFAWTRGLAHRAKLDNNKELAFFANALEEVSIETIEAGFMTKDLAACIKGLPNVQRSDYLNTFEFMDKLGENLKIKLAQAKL
row,SMILES,inhibition
1,O=C(N[C@H]1CC[C@@H](CCNS(=O)(=O)c2cccc(Cl)c2)O[C@@H]1CO)c1ccccc1,-0.277% (inactive)
2,C[C@@H]1CN([C@@H](C)CO)S(=O)(=O)c2ccc(C#Cc3ccccc3)cc2O[C@@H]1CN(C)C(=O)C1CC1,-0.265% (inactive)
3,CCC(=O)Nc1ccc2c(c1)C(=O)N(C)C[C@@H](OC)[C@H](C)CN(Cc1ccccc1C(=O)O)[C@@H](C)CO2,-0.502% (inactive)
4,CS(=O)(=O)Nc1ccc2c(c1)[C@H]1C[C@H](CC(=O)NCc3ccc(Cl)cc3)O[C@@H](CO)[C@H]1O2,-0.335% (inactive)
5,COc1ccccc1S(=O)(=O)N[C@@H]1C=C[C@H](CC(=O)N2CCN(C)CC2)O[C@@H]1CO,0.0315% (inactive)
6,CCCN(C)C[C@H]1Oc2cc(C#CCC(C)C)ccc2S(=O)(=O)N([C@H](C)CO)C[C@H]1C,-4.36% (inactive)
7,C[C@@H]1CN([C@H](C)CO)C(=O)c2cc(Br)cnc2O[C@@H]1CN(C)C(=O)Nc1ccc(F)cc1,0.064% (inactive)
8,O=C(C[C@@H]1C=C[C@H](NC(=O)c2ccc3c(c2)OCO3)[C@H](CO)O1)NCc1ccc(Oc2ccccc2)cc1,-0.347% (inactive)
9,Cc1noc(C)c1S(=O)(=O)Nc1ccc2c(c1)C(=O)N([C@H](C)CO)C[C@H](C)[C@H](CN(C)S(C)(=O)=O)OCCCC[C@H](C)O2,2.45% (inactive)
10,CO[C@@H]1CN(C)C(=O)c2cc(NS(=O)(=O)c3ccccc3C)ccc2OC[C@@H](C)N(S(C)(=O)=O)C[C@@H]1C,-0.22% (inactive)
11,COc1ccccc1-c1cn(CC[C@H]2CC[C@H](NC(=O)Cc3ccccn3)[C@H](CO)O2)nn1,0.087% (inactive)
12,O=C(N[C@H]1CC[C@@H](CCNS(=O)(=O)c2ccccc2)O[C@@H]1CO)c1cnccn1,-0.078% (inactive)
13,Cc1cccc(S(=O)(=O)N[C@H]2CC[C@@H](CCNS(=O)(=O)c3ccccc3F)O[C@H]2CO)c1,0.059% (inactive)
14,CO[C@@H]1CN(C)C(=O)c2cc(NC(C)=O)ccc2OC[C@H](C)N(Cc2ccccc2F)C[C@@H]1C,-0.198% (inactive)
15,O=C(C[C@H]1C[C@@H]2c3cc(NC(=O)c4cccnc4)ccc3O[C@@H]2[C@H](CO)O1)NCc1ccccn1,-0.419% (inactive)
16,COCC(=O)N(C)C[C@H]1Oc2cc(C#CC3CCCC3)ccc2S(=O)(=O)N([C@H](C)CO)C[C@@H]1C,-1.42% (inactive)
17,CO[C@H]1CN(C)C(=O)c2ccc(NC(=O)C3CCC3)cc2OC[C@@H](C)N(Cc2ccccn2)C[C@H]1C,0.331% (inactive)
18,COc1ccc(-c2cn(CC[C@H]3CC[C@@H](N)[C@H](CO)O3)nn2)cc1,0.0195% (inactive)
19,CC(=O)N(C)C[C@H]1Oc2cc(-c3ccc(C)cc3)ccc2S(=O)(=O)N([C@@H](C)CO)C[C@@H]1C,5.52% (inactive)
20,O=C(NCCCn1ccnc1)c1cnn2c(C(F)(F)F)cc(-c3ccccc3)nc12,42.5% (active)
21,CCCc1cn(CC[C@@H]2CC[C@H](NS(=O)(=O)c3ccccc3Cl)[C@H](CO)O2)nn1,-0.0115% (inactive)
22,COCC(=O)Nc1ccc2c(c1)OC[C@@H](C)N(C(=O)c1cnccn1)C[C@H](C)[C@@H](OC)CN(C)C2=O,0.0305% (inactive)

row,SMILES,inhibition
1,CO[C@H]1CN(C)C(=O)c2cc(NC(C)=O)ccc2OC[C@H](C)N(C(=O)C2CC2)C[C@H]1C,-0.354% (inactive)
2,Cc1ccc(-c2ccc3c(c2)O[C@@H](CN(C)C(=O)CC2CC2)[C@@H](C)CN([C@@H](C)CO)S3(=O)=O)cc1,-0.129% (inactive)
3,CO[C@H]1CN(C)C(=O)c2ccc(NC(=O)NC(C)C)cc2OC[C@H](C)N(Cc2cncnc2)C[C@@H]1C,0.214% (inactive)
4,CCC(=O)N(C)C[C@@H]1Oc2cc(C#CC(C)(C)O)ccc2S(=O)(=O)N([C@@H](C)CO)C[C@@H]1C,-1.91% (inactive)
5,COc1ccc(C(=O)Nc2ccc3c(c2)C(=O)N(C)C[C@@H](OC)[C@H](C)CN(C(C)=O)[C@@H](C)CO3)cc1,0.119% (inactive)
6,CN1CCN(C(=O)C[C@H]2C[C@@H]3c4cc(NC(=O)NC5CCCC5)ccc4O[C@@H]3[C@@H](CO)O2)CC1,0.0955% (inactive)
7,CCNC(=O)C[C@@H]1CC[C@H](NC(=O)NC2CCCCC2)[C@H](CO)O1,0.102% (inactive)
8,C/C=C/c1ccc2c(c1)O[C@H](CN(C)C(=O)Cc1cccnc1)[C@@H](C)CN([C@H](C)CO)S2(=O)=O,9.7% (inactive)
9,O=C(C[C@@H]1C[C@@H]2c3cc(NC(=O)Cc4ccncc4)ccc3O[C@@H]2[C@H](CO)O1)NCc1cccc(F)c1,0% (inactive)
10,CN(C)C(=O)C[C@@H]1C=C[C@H](NC(=O)Nc2cccc(F)c2)[C@H](CO)O1,0.0155% (inactive)
11,O=C(NCC[C@H]1CC[C@@H](NC(=O)C2CCCC2)[C@@H](CO)O1)c1cc(Cl)cc(Cl)c1,-0.187% (inactive)
12,O=C(C[C@@H]1C[C@@H]2c3cc(NC(=O)C4CCOCC4)ccc3O[C@@H]2[C@H](CO)O1)NCc1ccncc1,-0.106% (inactive)
13,O=C(C[C@@H]1CC[C@@H](NC(=O)C2CCOCC2)[C@H](CO)O1)Nc1ccc(-c2ccccc2)cc1,0.222% (inactive)
14,CN(C)C(=O)C[C@@H]1CC[C@@H](NS(=O)(=O)c2ccccc2)[C@H](CO)O1,-0.243% (inactive)
15,CO[C@H]1CN(C)C(=O)c2cc(NS(=O)(=O)c3ccccc3)ccc2OC[C@H](C)N(C(=O)NC(C)C)C[C@@H]1C,0.066% (inactive)
16,CO[C@@H]1CN(C)C(=O)c2ccc(NC(C)=O)cc2OC[C@@H](C)N(Cc2ccc(-c3ccccn3)cc2)C[C@H]1C,-0.357% (inactive)
17,O=C(NCC[C@H]1CC[C@@H](NC(=O)c2cnccn2)[C@H](CO)O1)Nc1ccc(Cl)cc1,-0.362% (inactive)
18,CO[C@H]1CN(C)C(=O)c2ccc(NS(=O)(=O)c3ccccc3C)cc2OC[C@H](C)NC[C@H]1C,-0.186% (inactive)
19,O=C(N[C@H]1CC[C@@H](CCNS(=O)(=O)c2ccc(F)cc2)O[C@@H]1CO)c1ccccn1,0.234% (inactive)
20,O=C(NCC[C@@H]1CC[C@@H](NS(=O)(=O)c2cccc(F)c2)[C@H](CO)O1)C1CC1,0.164% (inactive)
21,CO[C@@H]1CN(C)C(=O)c2ccc(NS(C)(=O)=O)cc2OC[C@H](C)NC[C@H]1C,0.02% (inactive)
22,C/C=C/c1ccc2c(c1)O[C@H](CN(C)C(=O)Cc1ccncc1)[C@@H](C)CN([C@@H](C)CO)S2(=O)=O,37.6% (active)

row,SMILES,inhibition
1,O=C(N[C@H]1CC[C@H](CCn2cc(C3(O)CCCC3)nn2)O[C@H]1CO)C1CC1,-0.0085% (inactive)
2,CO[C@@H](CN(C)S(=O)(=O)c1ccccc1)[C@@H](C)CN(Cc1ccccc1Cl)[C@H](C)CO,-0.567% (inactive)
3,CO[C@@H]1CN(C)C(=O)c2cc(NC(=O)Nc3cc(F)ccc3F)ccc2OC[C@H](C)N(C)C[C@@H]1C,-0.288% (inactive)
4,C[C@@H](NC(=O)C[C@@H]1C=C[C@@H](NC(=O)CN2CCOCC2)[C@H](CO)O1)c1ccccc1,0.081% (inactive)
5,C[C@@H]1CN([C@H](C)CO)S(=O)(=O)c2ccc(-c3ccc(C(=O)N(C)C)cc3)cc2O[C@@H]1CN(C)C(=O)Nc1ccccc1F,0.371% (inactive)
6,O=C(C[C@H]1CC[C@@H](NC(=O)c2ccccc2)[C@@H](CO)O1)NCc1ccncn1,-0.091% (inactive)
7,COc1cccc(CNC(=O)c2cc3c(c(-c4cccc(-c5ccc(C#N)cc5)c4)n2)[C@@H](CCO)N([S@](=O)C(C)(C)C)C3)c1,0.432% (inactive)
8,COc1ccccc1-c1cn(CC[C@H]2CC[C@@H](NC(=O)CCN3CCCCC3)[C@@H](CO)O2)nn1,-0.639% (inactive)
9,O=C(Nc1ccc2c(c1)[C@@H]1C[C@H](CC(=O)N3CCOCC3)O[C@@H](CO)[C@@H]1O2)C1CCOCC1,-1% (inactive)
10,COCCNC(=O)C[C@H]1C=C[C@@H](NS(=O)(=O)c2ccc(C)cc2)[C@@H](CO)O1,-0.16% (inactive)
11,CO[C@@H]1CN(C)C(=O)c2cc(NS(C)(=O)=O)ccc2OC[C@@H](C)N(C(=O)C2CCC2)C[C@@H]1C,-0.303% (inactive)
12,Cc1ccc(S(=O)(=O)NCC[C@H]2CC[C@H](NC(=O)c3ccccn3)[C@@H](CO)O2)cc1,-0.44% (inactive)
13,COCCNC(=O)C[C@H]1C[C@H]2c3cc(NS(C)(=O)=O)ccc3O[C@H]2[C@H](CO)O1,-0.133% (inactive)
14,O=C(C[C@H]1C=C[C@@H](NC(=O)NC2CCCCC2)[C@@H](CO)O1)NCc1ccc(Cl)cc1,0.05% (inactive)
15,CO[C@H]1CN(C)C(=O)c2ccc(NC(=O)c3nc4ccccc4s3)cc2OC[C@@H](C)N(Cc2cncnc2)C[C@H]1C,-1.03% (inactive)
16,C[C@@H]1CN([C@H](C)CO)S(=O)(=O)c2ccc(C#CCC3CCCC3)cc2O[C@H]1CN(C)Cc1ccc(C(=O)O)cc1,45.9% (active)
17,Cc1ccc(S(=O)(=O)NCC[C@@H]2CC[C@H](NC(=O)CC3CC3)[C@H](CO)O2)cc1,-0.044% (inactive)
18,COCC(=O)Nc1ccc2c(c1)OC[C@H](C)N(C(=O)COC)C[C@@H](C)[C@H](OC)CN(C)C2=O,-0.0515% (inactive)
19,C[C@@H]1CN([C@H](C)CO)C(=O)c2cc(-c3ccc(C(=O)N(C)C)cc3)cnc2O[C@H]1CN(C)C(=O)C1CC1,-0.906% (inactive)
20,COc1cccc(-c2cn(CC[C@H]3CC[C@H](NC(=O)CN(C)C)[C@H](CO)O3)nn2)c1,-0.376% (inactive)

# Source: PubChem BioAssay AID624101 (Broad Institute, 2012)
